Assay results as given in PubChem BioAssay (NCATS).
Where “and” joins values, the source holds several entries; their conditions need not be identical. Equal values may be shown once. Inconclusive results are not listed. Where a call stands in place of a potency, no number is given. Some compounds were tested as several samples or in several runs, with calls that do not always agree. Calls of active or inactive are those of the source. Unless noted, calls follow the shape of the dose curve; as a rule, active = well fitted curve in the direction sought with a large enough effect; inconclusive = small, poorly fitted or top-dose-only effect, or another doubt; inactive = no such curve, though single readings can be large; an effect the other way counts as inactive or inconclusive.

Columns and labels:
[1] = Validation qHTS assay for inhibitors of Activation Induced Cytidine Deaminase (AID): UDG Counterscreen signal (AID 1347427); settings: biochemical UDG counterscreen, fluorescence signal; series mostly up to 115 µM
Method in brief: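 Fluorescence at 560 nm excitation, 665 nm emission reports UDG signal after 250 mM NaOH (2x) addition and 30 min. Enzymes (AID 1 uM, UDG 2 U/mL, at 4/3x) preincubated 10 min with compound, then 4 h with 4x 250 nM DJC20/DJC23 substrate at room temperature.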

[2] = target: Single-stranded DNA cytosine deaminase (Homo sapiens) (UniProt Q9GZX7); assay: Validation qHTS assay for inhibitors of Activation Induced Cytidine Deaminase (AID): AID signal (AID 1347429); settings: Recombinant AID, FRET ssDNA deamination with UDG, fluorescence; series mostly up to 115 µM; also: potency is read from the fitted curve at half-maximal effect
Method in brief: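 AID+UDG coupled FRET deamination; cpds up to 114 uM final; DJC20/DJC23 substrate, 4 hr RT; NaOH stop, 30 min RT; read Ex 540/Em 590.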

[3] = Primary qHTS for inhibitors of La Crosse Virus (LACV) - induced cell death in SH-SY5Y cells (AID 1508616); settings: SH-SY5Y LACV cytopathicity rescue, ATP luminescence, 6 d; series mostly up to 4.29 µM;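 also: top concentration of the series differs between compounds; higher means more rescue of cells from virus-induced death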
Method in brief: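 Cytopathicity rescue screen: compounds pinned onto SH-SY5Y cells, which are then infected with LACV (MOI 0.01) and held 6 days at 37C. Percent activity is scaled between infected DMSO control and uninfected DMSO control.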

[4] = target: Calcium and integrin-binding protein 1 (Homo sapiens) (UniProt Q99828); assay: Validation qHTS for Identification of Calcium Integrin Binding protein 1 (CIB1) Competitor (AID 1508618); settings: CIB1-GST / FITC-alphaIIb peptide fluorescence polarization; series mostly up to 114 µM
Method in brief: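 In this qHTS validation, the LOPAC set (up to 114 uM) was tested for blocking CIB1 binding to a fluorescein-tagged alphaIIb peptide, with FP detection at 480/540 nm.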

[5] = target: Calcium and integrin-binding protein 1 (Homo sapiens) (UniProt Q99828); assay: Primary qHTS for Identification of Calcium Integrin Binding Protein 1 (CIB1) Competitor (AID 1508620); settings: CIB1-GST / FITC-alphaIIb peptide fluorescence polarization; series mostly up to 57.7 µM;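 also: GST tagged CIB1 binding a fluorescein labelled alphaIIb integrin peptide tracer; top concentration of the series differs between compounds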
Method in brief: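 Fluorescence polarization competition: GST-tagged CIB1 (1 uM final) preincubated with compound 15 min at room temperature, then FITC-labelled alphaIIb peptide (100 nM final) added. After 15 min at room temperature, polarization read at Ex 480/Em 540.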

[6] = A High-Content qHTS Against Drug Library for the Identification of Small Molecules that Inhibit DYT1 Early Onset Primary Dystonia-Associated Cell Pathology (AID 1645839; calls by dose curve; also: potency is read from the fitted curve at half-maximal effect); settings: HEK293 Flp-In EGFP-delE TorsinA, punctate imaging, 48 h; series mostly up to 46.1 µM
Method in brief: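 Cells were seeded and left for 24 h, then dosed with compound alongside tetracycline induction of mutant EGFP-TorsinA. They were incubated for 48 h, fixed in 4% paraformaldehyde, permeabilized and imaged for mislocalization (%pathology) and cell count.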

[7] = target: Cytochrome P450 2C9 (Homo sapiens) (UniProt P11712); assay: Cytochrome P450 family 2 subfamily C member 9 (CYP2C9) small molecule antagonists: luciferase biochemical (cell-free) qHTS assay (AID 1645842; active = well fitted curve in the direction sought with a large enough effect in the repeat runs; an effect the other way counts as inactive or inconclusive; also: nearly all actives have a fitted effect of over 55% in size; also: potency is read from the fitted curve at half-maximal effect); settings: P450-Glo CYP2C9 enzyme assay, luciferin luminescence; series mostly up to 57.4 µM
Method in brief: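 P450-Glo CYP2C9 system: proluciferin substrate with enzyme in mix containing 0.4% BSA, 10 min at room temperature, then NADPH regeneration solution added and incubated 1 h at 37C. Detection reagent stopped reaction; luminescence read after 20 min as RLU.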

Papain (Carica papaya) = Papain (Carica papaya) (UniProt P00784); assay: Primary qHTS assay for inhibitors of the protease papain (AID 1645873); settings: papain Z-FR-AMC cleavage, AMC fluorescence; series mostly up to 49.8 µM;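 also: papain turnover of Z-FR-AMC read as the AMC fluorescence gain over 10 min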; also: potency is read from the fitted curve at half-maximal effect
[8] = Primary qHTS for inhibitors of nuclear receptor binding SET domain protein 2 (NSD2) in an isogenic RCH-ACV NSD2 p.E1099K mutant (9B) (AID 1645876); settings: RCH-ACV NSD2 E1099K (9B) viability, CellTiter-Glo, 72 h; series mostly up to 44.9 µM; also: nearly all actives have a fitted effect of over 70% in size; also: potency is read from the fitted curve at half-maximal effect
[9] = Primary qHTS for inhibitors of nuclear receptor binding SET domain protein 2 (NSD2) in an RCH-ACV wild type WT cells (2C) (AID 1645877); settings: RCH-ACV (leukaemia line) NSD2 WT (2C) viability, CellTiter-Glo, 72 h; series mostly up to 44.9 µM; also: nearly all actives have a fitted effect of over 70% in size; also: potency is read from the fitted curve at half-maximal effect
[10] = Primary qHTS for small molecule stabilizers of the endoplasmic reticulum resident proteome: Secreted ER Calcium Modulated Protein (SERCaMP) assay (AID 1508630); settings: SH-SY5Y GLuc-SERCaMP (Gaussia luciferase released on ER calcium loss) secretion, thapsigargin, luminescence; series mostly up to 38.4 µM
Method in brief: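 The SH-SY5Y reporter protocol was run at 3 concentrations up to 38.3 uM (primary) or 11 concentrations (follow-up): 16 h compound, 100 nM thapsigargin for 4 h, then extracellular luciferase luminescence.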

[11] = Counterscreen qHTS for small molecule stabilizers of the endoplasmic reticulum resident proteome: GLuc-NoTag assay (AID 1508627); settings: Gaussia luciferase NoTag secretion counterscreen, luminescence, thapsigargin 100 nM for final 4 h; series mostly up to 76.4 µM; also: potency is read from the fitted curve at half-maximal effect
Method in brief: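 Counterscreen line: SH-SY5Y-GLuc-NoTag. Seed, 5 h; compound, 19 h; thapsigargin 100 nM, 4 h; 37C/5% CO2. Readout: secreted GLuc luminescence, coelenterazine 0.07x final, no lysis.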

[12] = Confirmatory qHTS for small molecule stabilizers of the endoplasmic reticulum resident proteome: Secreted ER Calcium Modulated Protein (SERCaMP) assay (AID 1508628); settings: SERCaMP secreted luciferase ER calcium/proteostasis reporter; series mostly up to 76.3 µM; also: nearly all actives have a fitted effect of over 40% in size; also: potency is read from the fitted curve at half-maximal effect
Method in brief: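 GLuc-SERCaMP-expressing SH-SY5Y cells, pretreated 16 h with compound, are challenged with thapsigargin to empty ER calcium stores; after 4 h, coelenterazine is added directly to the medium and luminescence is imaged.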

[13] = target: Cytochrome P450 2D6 (Homo sapiens) (UniProt P10635); assay: Cytochrome P450 family 2 subfamily D member 6 (CYP2D6) small molecule antagonists: luciferase biochemical (cell-free) qHTS assay (AID 1645840; active = well fitted curve in the direction sought with a large enough effect in the repeat runs; an effect the other way counts as inactive or inconclusive; also: potency is read from the fitted curve at half-maximal effect; nearly all actives have a fitted effect of over 55% in size); settings: P450-Glo CYP2D6 enzyme, luciferin luminescence, 1 h; series mostly up to 57.4 µM
Method in brief: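 P450-Glo CYP2D6 system: proluciferin substrate converted by enzyme to luciferin, read by luminescence proportional to activity. Enzyme-substrate mix with compound 10 min at room temperature, then NADPH regeneration 1 h before detection reagent.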

[14] = target: N-terminal Xaa-Pro-Lys N-methyltransferase 1 (Homo sapiens) (UniProt Q9BV86); assay: Confirmatory qHTS for Inhibitors of N-terminal methyltransferase 1 (NTMT1): MTaseGlo Assay (AID 1645874); settings: NTMT1 enzyme, MTase-Glo SAH luminescence; series mostly up to 100 µM;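 also: luminescence from SAH made as NTMT1 methylates SPKRIA peptide using SAM; nearly all actives have a fitted effect of over 65% in size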
Method in brief: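 Room-temperature NTMT1 reaction, 30 min, with 100 uM SAM and 1 uM SPKRIA substrate; enzyme 125 nM. Read-out: MTase-Glo luminescence, normalized to no-enzyme and DMSO controls.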

[15] = target: Rap guanine nucleotide exchange factor 3 (Homo sapiens) (UniProt O95398); assay: Confirmatory qHTS for agonist of cAMP-regulated guanine nucleotide exchange factor 3 (EPAC1) (AID 1645881); settings: EPAC1 Rap1B BODIPY-GDP exchange fluorescence; series mostly up to 154 µM;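 also: EPAC1 catalysed release of BODIPY-GDP from Rap1B seen as fluorescence loss; nearly all actives have a fitted effect of over 75% in size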
Rap guanine nucleotide exchange factor 3 (Homo sapiens), sequence (O95398 whole entry, looked up): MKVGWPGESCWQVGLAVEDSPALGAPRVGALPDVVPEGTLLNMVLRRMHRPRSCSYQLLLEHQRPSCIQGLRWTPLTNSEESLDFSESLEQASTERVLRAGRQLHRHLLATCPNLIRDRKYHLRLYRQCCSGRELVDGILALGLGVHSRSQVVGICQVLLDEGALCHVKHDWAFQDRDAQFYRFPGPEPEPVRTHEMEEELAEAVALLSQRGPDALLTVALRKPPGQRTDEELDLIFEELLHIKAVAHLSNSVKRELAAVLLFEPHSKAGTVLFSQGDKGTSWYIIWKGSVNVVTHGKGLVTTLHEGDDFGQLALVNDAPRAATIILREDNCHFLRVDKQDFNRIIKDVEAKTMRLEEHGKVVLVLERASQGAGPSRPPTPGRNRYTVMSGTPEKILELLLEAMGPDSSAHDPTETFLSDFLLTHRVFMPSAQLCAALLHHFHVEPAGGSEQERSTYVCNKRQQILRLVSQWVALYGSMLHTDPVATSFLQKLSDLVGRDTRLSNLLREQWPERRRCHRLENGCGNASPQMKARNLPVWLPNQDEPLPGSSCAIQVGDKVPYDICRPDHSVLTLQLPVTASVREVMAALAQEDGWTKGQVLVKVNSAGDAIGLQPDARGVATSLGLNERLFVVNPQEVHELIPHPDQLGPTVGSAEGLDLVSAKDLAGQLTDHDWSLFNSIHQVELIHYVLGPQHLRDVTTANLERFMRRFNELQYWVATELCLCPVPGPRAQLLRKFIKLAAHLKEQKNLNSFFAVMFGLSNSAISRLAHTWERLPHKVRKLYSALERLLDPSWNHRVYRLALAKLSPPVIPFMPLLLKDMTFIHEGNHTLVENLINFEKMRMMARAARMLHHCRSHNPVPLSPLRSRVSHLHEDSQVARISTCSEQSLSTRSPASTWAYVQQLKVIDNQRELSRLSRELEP

Papain (Carica papaya), sequence (P00784 whole entry, looked up, the tested form may be a part): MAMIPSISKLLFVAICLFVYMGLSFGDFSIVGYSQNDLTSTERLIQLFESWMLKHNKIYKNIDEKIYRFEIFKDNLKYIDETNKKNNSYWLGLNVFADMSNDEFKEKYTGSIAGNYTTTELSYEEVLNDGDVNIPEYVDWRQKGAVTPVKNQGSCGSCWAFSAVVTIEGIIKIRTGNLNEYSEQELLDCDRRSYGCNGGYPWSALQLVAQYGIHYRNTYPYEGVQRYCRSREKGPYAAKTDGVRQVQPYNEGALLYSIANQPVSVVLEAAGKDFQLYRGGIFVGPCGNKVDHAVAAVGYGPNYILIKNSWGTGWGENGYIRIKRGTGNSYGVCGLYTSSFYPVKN
Calcium and integrin-binding protein 1 (Homo sapiens), sequence (Q99828 whole entry, looked up): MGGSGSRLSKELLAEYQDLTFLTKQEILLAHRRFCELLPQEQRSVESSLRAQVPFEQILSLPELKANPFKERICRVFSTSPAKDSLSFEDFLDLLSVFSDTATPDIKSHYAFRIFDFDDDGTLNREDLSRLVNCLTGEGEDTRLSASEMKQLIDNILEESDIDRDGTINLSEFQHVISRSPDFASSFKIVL
Cytochrome P450 2C9 (Homo sapiens), sequence (P11712 whole entry, looked up): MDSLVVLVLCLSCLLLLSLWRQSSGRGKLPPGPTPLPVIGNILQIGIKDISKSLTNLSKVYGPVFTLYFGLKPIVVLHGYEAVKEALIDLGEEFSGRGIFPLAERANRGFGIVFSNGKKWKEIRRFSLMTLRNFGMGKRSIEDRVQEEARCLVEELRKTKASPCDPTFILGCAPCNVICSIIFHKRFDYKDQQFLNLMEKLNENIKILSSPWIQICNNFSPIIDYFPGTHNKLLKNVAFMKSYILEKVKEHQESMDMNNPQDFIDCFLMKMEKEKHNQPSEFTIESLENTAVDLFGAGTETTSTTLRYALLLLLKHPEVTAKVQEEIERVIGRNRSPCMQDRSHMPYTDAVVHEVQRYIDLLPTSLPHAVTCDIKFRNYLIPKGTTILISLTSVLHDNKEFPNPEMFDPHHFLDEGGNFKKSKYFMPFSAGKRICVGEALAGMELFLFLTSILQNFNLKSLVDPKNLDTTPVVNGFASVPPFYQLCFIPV
Single-stranded DNA cytosine deaminase (Homo sapiens), sequence (Q9GZX7 whole entry, looked up): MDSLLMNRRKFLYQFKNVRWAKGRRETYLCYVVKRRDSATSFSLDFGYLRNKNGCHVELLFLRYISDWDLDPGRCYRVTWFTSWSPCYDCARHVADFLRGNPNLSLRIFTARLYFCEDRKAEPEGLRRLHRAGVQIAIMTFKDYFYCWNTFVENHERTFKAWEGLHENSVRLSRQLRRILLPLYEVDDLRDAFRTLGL
Cytochrome P450 2D6 (Homo sapiens), sequence (P10635 whole entry, looked up): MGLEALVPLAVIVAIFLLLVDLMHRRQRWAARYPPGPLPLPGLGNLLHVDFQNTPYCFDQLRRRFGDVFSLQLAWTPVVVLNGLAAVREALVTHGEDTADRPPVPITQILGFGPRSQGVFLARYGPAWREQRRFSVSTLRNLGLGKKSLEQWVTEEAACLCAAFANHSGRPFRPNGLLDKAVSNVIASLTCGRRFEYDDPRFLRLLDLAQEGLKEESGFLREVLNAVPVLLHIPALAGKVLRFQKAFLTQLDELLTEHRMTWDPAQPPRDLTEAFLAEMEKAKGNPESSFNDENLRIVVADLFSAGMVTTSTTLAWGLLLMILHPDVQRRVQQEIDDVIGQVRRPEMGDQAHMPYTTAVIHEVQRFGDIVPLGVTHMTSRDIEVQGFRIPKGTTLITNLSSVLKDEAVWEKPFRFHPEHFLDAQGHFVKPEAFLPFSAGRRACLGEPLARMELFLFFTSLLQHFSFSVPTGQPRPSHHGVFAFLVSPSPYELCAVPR
N-terminal Xaa-Pro-Lys N-methyltransferase 1 (Homo sapiens), sequence (Q9BV86 whole entry, looked up): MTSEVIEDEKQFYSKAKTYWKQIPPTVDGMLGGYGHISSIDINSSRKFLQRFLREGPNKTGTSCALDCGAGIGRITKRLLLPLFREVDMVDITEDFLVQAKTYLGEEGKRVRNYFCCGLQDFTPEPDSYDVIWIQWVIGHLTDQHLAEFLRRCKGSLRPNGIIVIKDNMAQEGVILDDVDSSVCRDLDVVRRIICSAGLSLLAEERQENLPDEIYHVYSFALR

Row | SMILES | Potency [1] | Potency [2] | Potency [3] | Potency [4] | Potency [5] | Potency [6] | Potency [7] | Potency (Papain (Carica papaya)) | Potency [8] | Potency [9] | Potency [10] | Potency [11] | Potency [12] | Potency [13] | outcome [14] | Potency [15]
1 | C[C@H]1c2cccc(O)c2C(O)=C2C(=O)[C@]3(O)C(O)=C(C(N)=O)C(=O)[C@@H](N(C)C)[C@@H]3[C@@H](O)[C@@H]21 | inactive | inactive | inactive | inactive | inactive | inactive | inactive | 22.4 µM (active) | 23.5 µM (active) | 9.34 µM (active) |  |  |  |  |  | 
2 | CN1C(C(=O)Nc2ccccn2)=C(O)c2ccccc2S1(=O)=O | inactive | inactive | inactive | inactive | inactive | inactive | 15.5 µM (active) and 10.7 µM (active) | inactive | inactive | inactive | inactive |  |  |  |  | 
3 | Cc1cc(C(C)(C)C)cc(C)c1CC1=NCCN1 | inactive | inactive | inactive | inactive | inactive | inactive | inactive | inactive | inactive and 20.9 µM (active) | inactive and 18.6 µM (active) | inactive |  |  |  |  | 
4 | CCOC(=O)c1ncn2c1CN(C)C(=O)c1cc(F)ccc1-2 | inactive | inactive | inactive | inactive | inactive | inactive | inactive and 13.5 µM (active) | inactive | inactive | inactive |  |  |  |  |  | 
5 | Fc1ccc([C@@H]2CCNC[C@H]2COc2ccc3c(c2)OCO3)cc1 | inactive | inactive | inactive | inactive | inactive |  |  |  |  |  | inactive |  |  |  |  | 
6 | COc1ccccc1OCCNCC(O)COc1cccc2[nH]c3ccccc3c12 (configuration not stated) | inactive | inactive | inactive | inactive | inactive |  |  | inactive |  |  | inactive | 44.7 µM (active) and 35.5 µM (active) | inactive | 1.95 µM (active) |  | 
7 | Cc1ccc(C(=O)Nc2ccc(S(=O)(=O)O)c3cc(S(=O)(=O)O)cc(S(=O)(=O)O)c23)cc1NC(=O)c1cccc(NC(=O)Nc2cccc(C(=O)Nc3cc(C(=O)Nc4ccc(S(=O)(=O)O)c5cc(S(=O)(=O)O)cc(S(=O)(=O)O)c45)ccc3C)c2)c1 | inactive | 11.2 µM (active) | inactive |  | inactive | inactive | inactive | 7.08 µM (active) | inactive | inactive | inactive |  | 15.8 µM (active) |  |  | 
8 | CCC1(C)CC(=O)NC1=O (configuration not stated) | inactive | inactive | inactive | inactive | inactive | inactive | inactive | inactive | inactive | inactive |  |  |  |  | inactive | 
9 | CN1CCC(=C2c3ccccc3C=Cc3ccccc32)CC1 | inactive | inactive | inactive | inactive | inactive |  | inactive | inactive | 23.5 µM (active) | 18.6 µM (active) |  | inactive | 20 µM (active) and 15.8 µM (active) | 2.19 µM (active) |  | 
10 | Cn1cnc2c1c(=O)[nH]c(=O)n2C | inactive | inactive | inactive | inactive | inactive | inactive |  | inactive | inactive | inactive | inactive |  |  |  |  | 
11 | CN(Cc1cnc2nc(N)nc(N)c2n1)c1ccc(C(=O)N[C@@H](CCC(=O)O)C(=O)O)cc1 | inactive | inactive | inactive |  | inactive | inactive |  |  | 9.4 nM (active) and 148 nM (active) | 9.4 nM (active) and 148 nM (active) |  |  |  |  |  | 
12 | CN(C)c1nc(N(C)C)nc(N(C)C)n1 | inactive | inactive | inactive | inactive | inactive | inactive |  | inactive | inactive | inactive |  |  |  |  |  | 
13 | NC12CC3CC(CC(C3)C1)C2 | inactive | inactive | inactive | inactive | inactive | inactive |  | inactive | inactive | inactive | inactive | inactive | inactive |  |  | 
14 | NCCc1cnc[nH]1 | inactive | inactive | inactive | inactive | inactive | inactive |  | inactive | inactive | inactive |  |  |  |  |  | 
15 | O=C(c1ccc(F)cc1)C1CCN(CCn2c(=O)[nH]c3ccccc3c2=O)CC1 | inactive | inactive | inactive | inactive | inactive | inactive |  | inactive | inactive | inactive | inactive | inactive |  |  |  | 
16 | CN1CCN(CCCN2c3ccccc3Sc3ccc(Cl)cc32)CC1 | inactive | inactive | inactive |  | inactive |  | inactive | inactive |  |  | inactive |  |  |  |  | inactive
17 | CNCCCC12CCC(c3ccccc31)c1ccccc12 | inactive | inactive | inactive | inactive | inactive | 12.6 µM (active) |  | inactive | 21.1 µM (active) and 20.9 µM (active) | 18.8 µM (active) and 20.9 µM (active) |  |  |  |  |  | 
18 | Clc1ccc2c(c1)C(N1CCNCC1)=Nc1ccccc1O2 | inactive | inactive | inactive | inactive | inactive | inactive | inactive | inactive | inactive | inactive | inactive | inactive | inactive |  |  | 
19 | O=C(CCCN1CCC(O)(c2ccc(Cl)cc2)CC1)c1ccc(F)cc1 | inactive | inactive | inactive | inactive | inactive |  | inactive | inactive |  |  |  |  |  |  |  | 
